# Reference: PubChem BioAssay (NCI)
# This is part of a sample that, as a whole, favours compounds with a hit. Of some 83,000 tested, about 20% had one in any assay.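 Assay: single dose, 48 h. Readout: percent growth (0 = no net growth; negative = cell death). Active: <10.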 A number with no mark means an inactive call. Activity calls are given as the source filed them.
# Assays:
# Test in all cases: NCI-60 one-dose screen, 48 h (100 = growth as untreated, 0 = no growth, -100 = all killed)
# Details in all cases: 10 µM unless noted
# [1] = tested on: NCI-H23 lung
# [2] = tested on: NCI-H226 lung
# [3] = tested on: NCI-H322M lung
# [4] = tested on: HOP-62 NSCLC
# [5] = tested on: NCI-H460 lung
# [6] = tested on: HOP-92 NSCLC
# [7] = tested on: NCI-H522 lung
# [8] = tested on: A549/ATCC NSCLC
# [9] = tested on: 786-0 renal
# [10] = tested on: COLO 205 colon
# [11] = tested on: DU-145 prostate
# [12] = tested on: MALME-3M melanoma
# [13] = tested on: MDA-MB-231 breast
# [14] = tested on: RXF 393 renal
# [15] = tested on: SF-268 CNS
# [16] = tested on: SF-295 CNS
# [17] = tested on: SF-539 CNS
# [18] = tested on: UACC-257 melanoma
# [19] = tested on: M14 melanoma
Compound,growth [1],growth [2],growth [3],growth [4],growth [5],growth [6],growth [7],growth [8],growth [9],growth [10],growth [11],growth [12],growth [13],growth [14],growth [15],growth [16],growth [17],growth [18],growth [19]
CN(C)c1ccc(N=Nc2ccccn2)c(O)c1,16.1%,14.4%,21.9%,7.8% (active),5.5% (active),57.9%,27.1%,11.8%,15%,17.3%,21.6%,13.8%,36.7%,46.3%,14.6%,19.9%,0.733% (active),-9.35% (active),-2.06% (active)
COc1ccc(C(=O)/C=C/c2cccnc2Nc2cc(OC)c(OC)c(OC)c2)cc1,59.2%,41%,80.5%,48%,5.28% (active),49.3%,14.8%,23.6%,39.2%,38.6%,31.9%,80.5%,49%,12.9%,14.9%,27.4%,4.67% (active),35.8%,42.7%
COc1cc(/C=C/C(=O)Nc2cccnc2Nc2ccc(F)cc2)cc(OC)c1OC,99.6%,99%,107%,103%,112%,74.8%,48.9%,70.1%,92.8%,113%,110%,110%,93.5%,108%,102%,94.2%,95.2%,62.9%,103%
COc1ccc2c(c1)CC/C(=C\c1cncc(Br)c1)C2=O,92.7%,111%,106%,90%,103%,84.4%,55.7%,95.3%,92.7%,106%,102%,106%,94.5%,98.4%,97.1%,94.5%,93.2%,112%,92.9%
C=C1C(=O)O[C@H]2[C@H]1CC/C(COC(=O)NCc1ccc(OC)c(OC)c1)=C\CC[C@@]1(C)O[C@@H]21,45.8%,85.9%,97.6%,87.8%,87.8%,66.2%,-65.5% (active),97.9%,81.6%,8.26% (active),28.6%,61.5%,55%,20.7%,79.8%,88.2%,42.9%,64.2%,61.5%
NC(=NCCCC1(c2ccccc2)CCCC1)Nc1ccc(Cl)cc1,44%,96.5%,36.2%,69.6%,-32.8% (active),9.43% (active),56.9%,63.1%,65.5%,-72.5% (active),37.8%,-48.9% (active),1.92% (active),51.7%,58.5%,10%,51.3%,26.4%,-65.5% (active)
COc1cc2c(cc1OC)C(Sc1ccc(SC)cc1)c1c(nc(N)c(C#N)c1N)O2 (centres undefined),-56.1% (active),-65.7% (active),-86.9% (active),-46.3% (active),-79% (active),-23.7% (active),-92.6% (active),-63.5% (active),-80.7% (active),-79% (active),-75.8% (active),-67% (active),-67.4% (active),-75.9% (active),-36.6% (active),-56.3% (active),-95.3% (active),-51.2% (active),-80.6% (active)
Cc1cc(N[C@@H]2CCC[C@H](Nc3ccnc4cc(Cl)ccc34)C2)nc(N2CCCCCC2)n1,-30.3% (active),-38.9% (active),-37.8% (active),-69.7% (active),-70.9% (active),-77.7% (active),-61.5% (active),-48.9% (active),-96.1% (active),-79.3% (active),-6.21% (active),-86.4% (active),-85.8% (active),-80.6% (active),-66.2% (active),-76.1% (active),-93% (active),-76.5% (active),-89.2% (active)
Clc1ccc2c(NCCCNc3nc(-n4ccnc4)nc4ccccc34)ccnc2c1,96.1%,90.4%,94.7%,83%,95.2%,58%,89%,92.3%,77.6%,87.7%,94.8%,102%,83.2%,81%,89%,89.6%,76.1%,94.2%,95.1%
Cn1ccnc1C(=O)/C=C/c1ccc(CC(=O)Nc2ccccc2)cc1,18.9%,47%,2.66% (active),6.23% (active),-19% (active),26.6%,12.8%,5.36% (active),18.6%,4.76% (active),10.3%,72.8%,12.6%,12.1%,10.6%,26.2%,-18.5% (active),78.7%,27.8%
COc1cc2c(cc1O)CC[C@@H]1[C@@H]2CC[C@]2(C)[C@@H](OCCN(C)C)CC[C@@H]12,42.3%,76.5%,51.3%,59.9%,39.6%,48.6%,18.4%,66.5%,57.9%,58.8%,12.8%,16.7%,16.2%,52.4%,56.2%,-4.56% (active),4.14% (active),-18.2% (active),0.0496% (active)
C=C1C(=O)O[C@H]2[C@H]1CC/C(COC(=O)NCCc1ccc(OC)c(OC)c1)=C\CC[C@@]1(C)O[C@@H]21,59.2%,82.6%,88%,92.7%,93.9%,26.6%,-79.9% (active),86.4%,77.7%,12.7%,39.5%,63.3%,58%,34.7%,80.3%,95.8%,47.2%,62.9%,65.7%
CC/C=C\C/C=C\C[C@H]1C/C=C2/C(=O)C=C[C@@H]2C/C=C\CCC(=O)O1,12.1%,-36.1% (active),45.3%,-1.49% (active),-4.43% (active),-11.8% (active),-69.9% (active),2.89% (active),-43.7% (active),-29.9% (active),23.2%,29.6%,19.3%,-71.3% (active),21%,3.94% (active),-25.5% (active),-13.3% (active),7.48% (active)
COc1ccc(SC2c3ccc(C)cc3Oc3nc(N)c(C#N)c(N)c32)cc1 (centres undefined),-43.8% (active),-63.9% (active),5.34% (active),-10.6% (active),-49.6% (active),-56.7% (active),-90.3% (active),19.9%,-95.4% (active),-66.5% (active),-88.3% (active),-87.6% (active),-86.5% (active),-69.2% (active),2.01% (active),44.8%,-75.4% (active),-74.8% (active),-76.5% (active)
CN(C)c1ccc(N=Nc2ccc(Br)cn2)c(O)c1,19.3%,7.29% (active),21.1%,18.5%,3.96% (active),50.3%,14.4%,10.3%,20.5%,7.48% (active),24.7%,17.8%,34.1%,55.5%,16.8%,17.4%,-10.2% (active),-11.5% (active),-1.74% (active)
COc1cccc(NC(=O)c2sc3nc(C)c(C(C)=O)cc3c2N)c1,65.5%,83.7%,45.5%,44.7%,10.8%,52%,40.1%,20.5%,58.5%,-1.6% (active),23.3%,71.2%,58.5%,51.6%,69.8%,29.9%,32%,60.1%,23.7%
